The values below come from the OligoGym collection.
Also: reference of the scale not given here.

One assay deals with ODF3L1. As to the kind of experiment: pooled miR-30 sensor sort-seq; sequence = guide strand. The following applies: shRNA.
Regarding ATCTTCTCAAAGTAGTACTGGC, the sensor-assay potency score (higher = more potent) was -0.892.

Take TCATGATCTATGTAGCCCGTGC: the sensor-assay potency score (higher = more potent) is -0.361.

The sequence TGATCTATGTAGCCCGTGCAGG gave a sensor-assay potency score (higher = more potent) of -1.19.

Sequence TTGAGGTCCATCACTCTGTATG gave a sensor-assay potency score (higher = more potent) of -1.32.

Consider TCCTTGTAGAACCAGTTCTTGT, for which the sensor-assay potency score (higher = more potent) was -1.85.

Regarding TAAGCTGGTGCCTTGAACATGG, the sensor-assay potency score (higher = more potent) came to 0.328.

TAGCAGGGAGCAGCTCGGCTGA registered a sensor-assay potency score (higher = more potent) of -1.48.

The sequence TCTGCTACTAGAAATCTTGGTC registered a sensor-assay potency score (higher = more potent) of 0.655.

Sequence ACATCCTCCTTGTAGAACCAGT registered a sensor-assay potency score (higher = more potent) of -1.04.

Consider TTGAACATGGAGATGTCATGAT, for which the sensor-assay potency score (higher = more potent) worked out at 0.585.

A further assay concerns the target ODF4. The assay is described as above. To be noted: shRNA.
Sequence TATAGGATAAGCACCAGCCAAC yielded a sensor-assay potency score (higher = more potent) of -1.15.

With TCTACTGAGCCGAAACTGCTGC, the sensor-assay potency score (higher = more potent) amounted to 0.472.

TTCTACTGAGCCGAAACTGCTG: the sensor-assay potency score (higher = more potent) was -0.397.

On to TTCCAGGTCTCTGATGTTGGTC, for which the sensor-assay potency score (higher = more potent) was -1.05.

Regarding TTGAAGTAGCAAAGGATCGCGC, the sensor-assay potency score (higher = more potent) came to 0.0925.

In turn, TCTGTGATCGTCTGTGCCCTTG gave a sensor-assay potency score (higher = more potent) of -0.736.

The sequence TCTCTTTCTCCTTCTGACCTGG yielded a sensor-assay potency score (higher = more potent) of -0.166.

As for TTGGTCTCTTTCTCCTTCTGAC, the sensor-assay potency score (higher = more potent) is -0.95.

Consider TAGCAAAGGATCGCGCAGGTGA, for which the sensor-assay potency score (higher = more potent) was -0.209.

As for TCTTCTACTGAGCCGAAACTGC, the sensor-assay potency score (higher = more potent) is -1.39.

A further assay deals with OGDHL. The assay is described as above. To be noted: shRNA.
TGGAGAACTGCATCACACCAGG came in with a sensor-assay potency score (higher = more potent) of -1.03.

Take TTTGAATCTACAGATAAGCGAG: the sensor-assay potency score (higher = more potent) is -0.201.

For TACATCTCCTCCATGTAACTGG, the sensor-assay potency score (higher = more potent) is -0.405.

Turning to TTCTACTTTGGTACACATGAGC, the sensor-assay potency score (higher = more potent) is -0.678.

In the case of TACTTTGGTACACATGAGCTGT, the sensor-assay potency score (higher = more potent) is -0.325.

In turn, TTGACCACGATCCAGTTGCAGT displayed a sensor-assay potency score (higher = more potent) of -1.4.

For the sequence TTGCTCATCTGCAGGAACCTTT, the sensor-assay potency score (higher = more potent) is -0.719.

In turn, TAAGCCTCCTCACAGATCCGGT had a sensor-assay potency score (higher = more potent) of -0.839.

Sequence TTGAATCTACAGATAAGCGAGG yielded a sensor-assay potency score (higher = more potent) of -0.941.

On to TTCAGCACAGGCACCTGTCTGT, for which the sensor-assay potency score (higher = more potent) is 0.114.

TTCTTGGTCATGTCCGCACGGC: the sensor-assay potency score (higher = more potent) is -0.866.

Regarding TTCATAGGCACACACGTCCTGC, the sensor-assay potency score (higher = more potent) was -1.24.

The next assay concerns the target OLFML2A. The description is as above. To be noted: shRNA.
Take TTGTAGTAGGTGAAGCCCCGGA: the sensor-assay potency score (higher = more potent) is -0.647.

Turning to TTGTAGTCGATCTGGGTGGTGT, the sensor-assay potency score (higher = more potent) is -0.246.

As to TTATACTTGACTTTGTTCTAAA, the sensor-assay potency score (higher = more potent) is -0.893.

In turn, TAACTTTTAAAAATCAGCCTAT showed a sensor-assay potency score (higher = more potent) of -0.201.

The sequence TAGCTTGTACATGTTACTCCAG registered a sensor-assay potency score (higher = more potent) of -0.555.

For the sequence TAGTTGGTGACATAGATCCTGT, the sensor-assay potency score (higher = more potent) was -0.519.

Take TACTTGATGATGTTCTTGGTGA: the sensor-assay potency score (higher = more potent) worked out at 0.197.

On to TTGTACATGTTACTCCAGCGGC, for which the sensor-assay potency score (higher = more potent) is -0.677.
